High-throughput results: PubChem, National Center for Advancing Translational Sciences (NCATS)
An excerpt weighted towards active compounds, which were near 4.4% of everything screened.
TRHR agonist-1 = qHTS for Small Molecule Agonists and Allosteric Enhancers of Human TRH Receptor: Primary Screen for Agonists; AID 493084, 2011; actives 0.18% (n = 360,000); activation, % at 2 µM; Thyrotropin-releasing hormone receptor (Homo sapiens), P34981; TRHR cells, calcium flux fluo-8, FDSS agonist mode; in the data active = activation above about 30%; note: 0% is about no effect
Target sequence (P34981 whole entry, looked up): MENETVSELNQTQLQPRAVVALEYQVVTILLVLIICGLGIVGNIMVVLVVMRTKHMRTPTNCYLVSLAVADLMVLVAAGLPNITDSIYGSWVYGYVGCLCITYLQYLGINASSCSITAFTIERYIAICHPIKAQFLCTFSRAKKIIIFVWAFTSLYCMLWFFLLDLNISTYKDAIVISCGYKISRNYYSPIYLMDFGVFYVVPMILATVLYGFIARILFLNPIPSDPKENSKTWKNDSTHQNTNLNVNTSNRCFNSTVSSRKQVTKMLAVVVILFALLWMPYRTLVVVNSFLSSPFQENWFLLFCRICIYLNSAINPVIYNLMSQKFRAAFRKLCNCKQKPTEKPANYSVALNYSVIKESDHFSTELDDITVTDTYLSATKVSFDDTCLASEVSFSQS
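Read-out: compound-evoked intracellular calcium rise in TRHR cells, fluo-8 dye, kinetic FDSS fluorescence at 1 s/cycle following a 10-cycle baseline. Cells cultured overnight before dye loading (30 min–1.5 h, RT).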
D1 PAM = Potentiators of Human D1 Dopamine Receptor: qHTS; D(1A) dopamine receptor (Homo sapiens), P21728; HEK293 TREx D1 cells, calcium flux, dopamine EC20 potentiation; potentiation, % at 10 µM; actives 0.036% (n = 360,000); in the data active = potentiation above about 30%; note: 0% is about no effect
D1 ag = Allosteric Agonists of the Human D1 Dopamine Receptor: qHTS; D(1A) dopamine receptor (Homo sapiens), P21728; HEK293 T-REx D1 cells, calcium flux, agonist mode; activation, % at 2 µM; actives 1% (n = 360,000); in the data active = activation above about 30%; note: 0% is about no effect
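Tetracycline-induced HEK293 TREx D1 cells, force-coupled to calcium signalling, were dye-loaded with a no-wash calcium kit. Compound was pin-added after a 10 s baseline. Fluorescence was read kinetically at 1 cycle/s for 180 s, with calcium rises flagged as agonism.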
TRHR enhancer-1 = qHTS for Small Molecule Agonists and Allosteric Enhancers of Human TRH Receptor: Primary Screen for Enhancers. enhancement, % at 2 µM. actives 0.66% (n = 360,000). TRHR cells, fluo-8 calcium fluorescence, EC20 TRH enhancement; in the data active = enhancement above about 30%; note: 0% is about no effect
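TRHR-expressing cells loaded with fluo-8 calcium dye were read kinetically (ex 480/em 530) during compound addition, then stimulated with an EC20 of TRH (10 nM final). Enhancement of the Gq-mediated intracellular calcium response was scored.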
D1 antagonist = Antagonist of Human D 1 Dopamine Receptor: qHTS. HEK293 TREx D1 cells, calcium flux, dopamine EC80; stronger effect = lower value. actives 3.2% (n = 360,000). AID 504652, 2011. activity change, negative = inhibition, % at 10 µM. D(1A) dopamine receptor (Homo sapiens), P21728; in the data active = activity change below about -30%; note: % is set by controls: 0 for no effect and ±100 for the full control effect
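After overnight tetracycline induction at 30 C, force-coupled D1 HEK293 cells took up a no-wash calcium dye at room temperature. Compounds were added and monitored 180 s, and the response to EC80 dopamine was then recorded.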
USP1 inh = Inhibitors of USP1/UAF1: Primary Screen; Ubiquitin carboxyl-terminal hydrolase 1 (Homo sapiens), O94782; recombinant USP1/UAF1, Ub-Rhodamine cleavage fluorescence; Potency, µM (doses to about 57.1 µM), inactives show top-dose activity change, negative = inhibition, most hits filed as inhibitors; actives 0.23% (n = 390,000); note: potency is the fitted concentration of half-maximal effect; % is set by controls: 0 for no effect and ±100 for the full control effect; nearly all actives have a fitted effect of over 60% in size
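High-throughput fluorogenic screen: 1nM USP1/UAF1 complex, Ub-Rho substrate 150nM final, 50mM HEPES pH 7.8 with 0.5mM EDTA, 0.1 mg/ml BSA, 1mM TCEP and 0.01% Tween-20.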
TRHR enhancer-2 = qHTS for Small Molecule Agonists and Allosteric Enhancers of Human TRH Receptor: Confirmation Screen for Enhancers. shares compounds with TRHR enhancer-1. TRH receptor cell assay, enhancer confirmation qHTS. activity change, negative = inhibition, % at 46.1 µM. 970 tested, under 10 active. AID 493076, 2011;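 note: compound effect scored on response to added TRH at EC20 of 10 nM; 0% is about no effect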
TRHR agonist-2 = qHTS for Small Molecule Agonists and Allosteric Enhancers of Human TRH Receptor: Confirmation Screen for Agonists; TRHR-expressing cells, agonist activation read-out; actives 8% (n = 970); Potency, µM (series often up to 46.1 µM), without a hit: top-dose activation, hits mostly activators; shares compounds with TRHR enhancer-1; AID 493078, 2011; note: potency is the fitted concentration of half-maximal effect; 0% is about no effect; nearly all actives have a fitted effect of over 75% in size
Active calls of the source: *; ? = inconclusive; . = no result given. Unless noted, calls come from the whole dose curve; as a rule, active = well fitted curve in the direction sought with a large enough effect; inconclusive = small, poorly fitted or top-dose-only effect, or another doubt; inactive = no such curve, though single readings can be large; an effect the other way counts as inactive or inconclusive.

SMILES	TRHR agonist-1	D1 PAM	D1 ag	TRHR enhancer-1	D1 antagonist	USP1 inh	TRHR enhancer-2	TRHR agonist-2
Cc1csc(NC(=O)c2sc3nc(-c4cccs4)ccc3c2N)n1	51*	-1	73*	6	-3	?	4	10µM*
COc1cc(/C=C(\C#N)c2[nH]nc(N)c2C#N)cc(OC)c1O	62*	3	36*	20	5	-19%	9	?
CCc1cc(C(=O)N2CCCC(CCC(=O)N3CCN(c4ccccn4)CC3)C2)no1 (configuration not stated)	-2	-7	1	42*	-5	-4%	1	1%
CC(C)(C)NC(=O)CSc1nc2cccnc2n1C1CCCCC1	-1	2	4	51*	-7	-3%	-14	-1%
CCCNC(=O)Cn1c(=O)cc(C)c2c(C)nn(-c3cccc(F)c3)c21	0	-4	0	5	8	-14%	.	.
O=C1CC(c2nnc(Cc3ccc(F)cc3Cl)o2)CN1c1ccccc1 (configuration not stated)	-1	-2	-1	4	-4	-14%	.	.
CCn1c(N)nc2c1c(=O)n(C)c(=O)n2C	1	-10	3	44*	0	-27%	2	-1%
O=C(CN1N=C(c2ccc(Cl)cc2)CCC1=O)NCCc1ccc(Cl)cc1	0	-1	-6	-1	-20	-12%	.	.
c1ccc(-n2cccc2CNC2CCCCC2)cc1	0	0	6	48*	0	-7%	-5	9%
CC(C)c1ccc(N(CC(=O)NCCCN2CCOCC2)S(=O)(=O)c2ccccc2)cc1	0	1	6	48*	12	-14%	-2	2%
Cc1ccc(Oc2ccccc2NC(=O)CSCC(=O)Nc2cc(C)on2)cc1	0	0	24	25	0	-22%	.	.
O=C(COc1ncnc2ccccc12)Nc1ccc(S(=O)(=O)N2CCOCC2)cc1	0	-4	0	43*	1	-5%	?	0%
O=[N+]([O-])c1ccccc1S(=O)(=O)Nc1cccc(-c2ccc3nncn3n2)c1	1	-6	6	46*	-6	-7%	3	0%
Cc1ccccc1C(=O)N1CCCC(CCC(=O)N2CCN(c3ccccn3)CC2)C1 (configuration not stated)	0	-6	4	28	4	-9%	.	.
C=CCNC(=O)CN1CCC(O)(c2ccc(F)cc2)CC1	0	-2	3	-4	-2	-7%	.	.
Cc1cc(N2CCN(C)CC2)nc2ccc(NC(=O)Nc3ccccc3Br)cc12	-1	-6	1	-14	-21	?	.	.
Cc1oc(-c2cccc(Cl)c2)nc1CSc1nc2ncccc2[nH]1	0	2	0	1	9	5%	.	.
O=c1oc2c(CN3CCN(CCO)CC3)c(O)ccc2cc1-c1ccccn1	33*	-4	1	-3	9	-14%	3	?
